High-throughput results deposited in PubChem BioAssay by several laboratories.
Lmaj promast – Leishmania major promastigote growth inhibition, primary screen; Leishmania major promastigotes, resazurin fluorescence viability; inhibition, % at 10 µM; hit rate 9% among 200,000; AID 1063, 2008; in the data active means inhibition above about 50%;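 further: promastigotes grown with compound for 44 hours at 28 °C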
Autophagy mod – autophagy modulators in MEF cells, primary screen, imaging, high-content, MEF GFP-LC3; MEF GFP-LC3 puncta imaging; test concentration mostly 10 µM; calls only at 10 µM (by protocol); hit rate 0.98% among 190,000; AID 463193, 2010;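 active means percentage of spot-positive cells more than 3 SD above its plate mean, without a fluorescence outlier flag or 80% toxicity; inconclusive means no clear call, values can overlap the other calls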;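 further: spot-positive cell cutoff set from DMSO-treated cells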
Insulin prom inh – inhibitors of insulin promoter-driven GFP, primary screen, imaging, TRM-6 cells (human fetal islet line), eGFP reporter, cell count. inhibition, % at 2 µM. hit rate 0.9% among 130,000. reporter expression induced with tamoxifen;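 active means inhibition above the mean plus 3 SD, with well images judged a real hit on visual review, cut at about 60% in these data, passing the limit was not always enough; inconclusive means inhibition over the cutoff but images rejected on review; inactive means inhibition not above the cutoff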
Insulin prom up – insulin promoter activators in MIN6 cells, imaging, high-content screening, mouse beta cells; MIN6 insulin promoter-GFP reporter; stronger effect = higher value; z-score at 5 µM; hit rate 0.3% among 190,000; AID 1625, 2009;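 active means z-score above 3 at 5 µM with at least 500 cells counted in the well; inconclusive means wells under 500 cells, flagged as cytotoxic or low count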
WT yeast gro inh – growth inhibition of WT strain, primary screen, mitochondrial fusion inhibitor project, WT and mutant strains, chemical genetic; inhibition, % at 10 µM; mitochondrial fusion phenotypic screen; hit rate 2.1% among 190,000; in the data active means inhibition above about 58%; tested in S. cerevisiae
* = called active by the depositor; i = inactive; ? = inconclusive; . = no result shown; + = active, no number. Shown are actives, neighbours in structure and some others; about 11% of the full set was active somewhere.

SMILES	Lmaj promast	Autophagy mod	Insulin prom inh	Insulin prom up	WT yeast gro inh
CCONC(=O)Nc1ccccc1	-7.7	i	.	0.15	9.0
COc1cc2c(C(=O)NCc3ccc(C)o3)cn(CC(C)C)c(=O)c2cc1OC	0.1	i	.	-0.95	74.5*
CCOc1cc(-c2cc(-c3ccc(C)cc3)nc(N)c2C#N)ccc1O	1.1	+	40.7	-0.13	-11.2
OCC1CCN(Cc2cn(Cc3ccccc3)nc2-c2cc3ccccc3o2)CC1	19.0	i	.	-1.59	3.2
O=C(COC(=O)c1ccccc1C(=O)c1ccc(Cl)c([N+](=O)[O-])c1)NC1CC1	8.7	i	-20.0	-2.58	-10.8
C=CCc1ccc(OCC(O)COCC)c(OC)c1 (stereo not given)	-4.2	i	.	0.16	-14.9
C/C(=N/NC(=O)c1ccc(Br)o1)C(C)C	-11.3	i	-33.3	0.55	-3.1
CC(C)(C)NC(=O)N1CCCN(c2ccc(C(F)(F)F)cn2)CC1	.	.	.	0.01	.
C=CCn1c(=O)/c(=C/c2ccc(O)cc2)s/c1=C(/C#N)c1nnc2n1CCCCC2	-2.1	i	63.0	-0.45	-18.4
O=C(CN1CCOCC1)N/N=C/c1cc2ccccc2nc1Cl	-2.5	i	21.7	0.76	-7.6
Cc1ccc(C)c(OCCCCCn2ccnc2)c1	100.2*	i	-181.8	0.96	-3.5
O=C(CSc1nc2ccccc2c(=O)[nH]1)NCc1ccc(Cl)cc1	0.1	i	-15.6	-0.17	-1.6
COc1ccc(C)cc1S(=O)(=O)n1ccnc1C	-1.1	i	7.1	0.05	18.1
COc1ccccc1NC(=O)C1=C(C)NC(SCC(=O)c2ccc(C)cc2)=C(C#N)C1c1ccco1 (stereo not given)	15.1	+	16.1	3.29*	-1.4
Cc1ccc(NCCC(=O)c2cccc([N+](=O)[O-])c2)c(C)c1	97.1*	i	-7.4	0.22	11.4
Cc1ccc(Cn2c(SCC(=O)NCC3CCCO3)nc3c2c(=O)n(C)c(=O)n3C)cc1 (stereo not given)	5.7	i	-114.3	0.6	-28.5
Cc1c(Cl)cccc1NC(=O)c1ncn[nH]1	.	.	.	0.07	.
Cc1ccc(S(=O)(=O)Nc2cc3c(C(=O)Nc4ccccc4)c(C)oc3c3ccccc23)cc1	60.7*	i	.	0.22	27.1
O=C(CSc1nnc(-c2ccccc2)c(-c2ccccc2)n1)Nc1ncc(Cl)cc1Cl	41.4	i	.	0.41	35.7
COc1ccc(Cl)cc1-n1c(C)cc(C=O)c1C	78.1*	i	3.5	-0.07	2.1
COCCN1C(=O)/C(=C/c2ccc(OCc3ccc(C(=O)O)cc3)c(OC)c2)SC1=Nc1ccccc1	-1.6	i	16.7	-0.11	58.9*
Cc1cccc(-n2nnnc2SCn2nnc3ccccc3c2=O)c1	2.5	+	66.7	.	-8.4
CC(OC(=O)c1ccc([N+](=O)[O-])s1)C(=O)Nc1ncc(Cl)cc1Cl (stereo not given)	100.0*	i	-26.7	0.13	7.2
Cc1c(Nc2c3ccccc3nc3ccccc23)c(=O)n(-c2ccccc2)n1C	.	.	.	-0.28	.
COc1ccc([N+](=O)[O-])cc1NC(=O)c1ccccc1SC	-3.0	i	.	0.11	-9.7
SMILES	Lmaj promast	Autophagy mod	Insulin prom inh	Insulin prom up	WT yeast gro inh
CC1CN(c2nc(-c3ccccc3)nc3ccccc23)CC(C)O1 (stereo not given)	12.5	i	92.0*	0.69	-5.7
Cc1ccc(Cn2ccc(NC(=O)c3cc(-c4cccc(Cl)c4)on3)n2)cc1	76.5*	i	.	0.17	0.7
CCC(=O)c1ccc(OCC(=O)OCC(=O)Nc2sccc2C(N)=O)cc1	-4.8	i	54.5	1.31	-0.6
COc1ccccc1N1CCN(C(=O)CSc2ccccc2)CC1	2.7	i	-38.9	1.26	-11.1
Clc1ccc(Cl)c(OCCCCNCc2ccccc2)c1	98.0*	i	7.9	-0.22	47.5
Cc1ccc(-c2cc(C(F)F)n3ncc(C(=O)Nc4c(C)nn(Cc5c(Cl)cccc5Cl)c4C)c3n2)cc1	49.6	+	.	-0.83	-5.2
O=C(c1ccccc1)c1ccc(N2CCNCC2)cc1	75.1*	i	-186.4	0.1	-1.7
CCOC(=O)c1ccccc1NC(=O)c1cn(-c2ccc(C)c(C)c2)c(=O)c2ccccc12	98.2*	i	-8.0	0.34	5.0
COC(=O)CN1C(=S)N(c2ccc(Cl)cc2)C(=O)C1CC(=O)Nc1ccc(Cl)cc1 (stereo not given)	-1.9	i	.	.	20.6
CCCCC(=O)Nc1ccccc1C(C)C	-4.8	i	.	-0.12	-15.8
Cn1c(=O)c2c(SCCN3CCOCC3)nc(C3CCCC3)nc2n(C)c1=O	11.0	i	9.1	-1.04	-31.2
CCN(C(=O)CN1CCN(S(=O)(=O)c2cc(Cl)ccc2Cl)CC1)c1c(N)n(Cc2ccccc2)c(=O)[nH]c1=O	39.0	i	21.6	0.01	-0.3
Cc1ccc(Cl)cc1N1CCN(S(=O)(=O)c2cccc(S(=O)(=O)N3CCCC3)c2)CC1	60.8*	i	-22.6	0.08	10.6
Cc1ccc(C(=O)Nc2cccc([N+](=O)[O-])c2)cc1S(=O)(=O)Nc1cccc(C(=O)O)c1	-6.9	i	.	0.03	2.5
Cc1ccnc2nc(C(=O)OCCOc3ccc(Cl)cc3)nn12	-8.7	i	-41.7	0.51	-36.2
Cn1c(N/N=C/c2c[nH]c3ccccc23)nc2ccccc21	100.5*	i	.	-1.46	-1.2
Cc1ccc2c(c1)C(c1ccncc1)=NNC(c1ccccc1)=N2	18.9	i	33.3	.	4.1
Cc1ccc(N2CCN(c3ccc(C)cc3)C2c2cccnc2)cc1	86.5*	i	-14.3	.	13.9
O=C(N/N=C\C=C\c1ccc2c(c1)OCO2)C1COc2ccccc2O1 (stereo not given)	65.3*	i	-260.0	0.45	-3.6
CN(C)c1nc(-c2ccccc2)ncc1S(=O)(=O)c1ccccc1	7.7	i	.	0.05	14.1
NC(=O)Nc1ccc(C(=O)OCC(=O)Nc2cccc(S(=O)(=O)NC3=NCCCCC3)c2)cc1	.	.	.	1.37	.
Cc1cccnc1CCNC(=O)CC1C(=O)NCCN1CC1CCCCC1 (stereo not given)	-1.8	i	-4.3	.	8.6
N#CCSc1nc2c(cc1C#N)CCCCCC2	8.6	i	68.2	0.88	-2.4
Cc1ccc(NC(=S)N2CCC(N(C)CC3CCCO3)CC2)cc1 (stereo not given)	75.6*	i	-28.6	0.54	-8.2
OCCC1CN(Cc2nc(-c3ccccc3)cs2)CCN1CCc1ccccc1 (stereo not given)	86.7*	i	.	0.58	36.4
SMILES	Lmaj promast	Autophagy mod	Insulin prom inh	Insulin prom up	WT yeast gro inh
Cc1cccc(Oc2nc(CN3CCOCC3)nc3sc4c(c23)CCCC4)c1	98.5*	i	35.7	-0.61	31.7
COc1ccc(Cl)cc1N(CC(=O)N/N=C/c1ccc(OC(C)C)cc1)S(=O)(=O)c1ccc(C)c([N+](=O)[O-])c1	98.1*	i	-28.9	-0.57	-18.9
COc1ccc(S(=O)(=O)N(C)CC(=O)Nc2ccc3c(c2)OCO3)cc1	-2.9	i	40.6	0.24	4.0
O=C(NN1C(=O)c2ccccc2NC1c1ccco1)c1ccc([N+](=O)[O-])cc1 (stereo not given)	-2.8	i	-25.0	-0.4	2.7
CCC(=O)N1CCN(CCN=CC2=C(O)CC(c3ccc(OC)cc3)CC2=O)CC1 (stereo not given)	-2.7	i	-33.3	.	-3.4
COc1ccc(C(=O)Cn2c(C(=O)/C=C/c3ccccc3)nc3ccccc32)cc1	88.7*	i	-16.2	1	14.1
